Source: PubChem (National Center for Advancing Translational Sciences (NCATS))
CRE Fsk mod = Cell signaling CRE-BLA (Fsk stim). CHO CRE-bla reporter (cAMP response element driving beta-lactamase), forskolin EC10, beta-lactamase ratio. Potency, µM (doses to about 38.2 µM), for inactives: at the highest dose activity change, negative = inhibition, most hits filed as activators. 71,000 tested, 2.5% active. AID 662, 2007; active = well fitted activation curve with a large enough effect in the signal ratio, with a control signal flat, not every such curve was filed as active; inconclusive = small, poorly fitted or top-dose-only effect, or effect the other way, or a change in a side signal; the % refers to the signal ratio; note: % of control where 0% means no effect
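Modulation of forskolin signalling: compounds in titration series added with EC10 NKH 477 to CHO cells carrying a CRE-driven beta-lactamase reporter, 3 h, 37C. CCF4 FRET ratio (460/530 nm, ex 405 nm) gives %activity and AC50.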
IkB sig inh = IkB Signaling. 110,000 tested, 0.04% active. ABC-DLBCL IkBa-CBG/CBR dual luciferase ratio, 4 h; response scale: scaled: untreated 0%, proteasome inhibitor 100%. Potency, µM (series often up to 57.1 µM), without a hit: at the highest dose IkBa stabilization activation; active = well fitted curve in the direction sought with a large enough effect in the signal ratio, not every such curve was filed as active; inconclusive = small, poorly fitted or top-dose-only effect, or a change in a side signal; the % refers to the signal ratio;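 note: the direction sought is a rising ratio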
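Curves were fitted separately to fusion (green), unfused (red) and ratio luminescence, then classed by r2, magnitude and activity. Cells: OCI-Ly3, 4 h compound plus doxycycline at 37C; 10 uM MG-132 defined full response.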
HEK293 cAMP cs = qHTS Assay for Agonists of the Thyroid Stimulating Hormone Receptor: Activators of Intracellular cAMP Concentrations in Parental HEK 293 | AID 938, 2007 | Potency, µM (doses to about 57.1 µM), inactives show at the highest dose activation, hits mostly activators | 73,000 tested, 2.5% active | parental HEK293 CNG cAMP sensor, membrane potential fluorescence; note: % of control where 0% means no effect; nearly all actives have a fitted effect of over 55% in size
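Parental HEK 293 cells stably expressing a modified CNG channel (no TSHR) report cAMP rise as membrane depolarization. Membrane potential dye with 100 uM RO 20-1724 was loaded for 60 min at room temperature, then compound added for 30 min; fluorescence read at 590 nm.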
TSHR ag = qHTS Assay for Agonists of the Thyroid Stimulating Hormone Receptor; HEK293-CNG-TSHR cells (CNG channel as cAMP sensor), membrane potential dye, cAMP; Potency, µM (top dose mostly 57.1 µM), inactives show top-dose activation, hits mostly activators; 73,000 tested, 0.48% active; active = well fitted activation curve with a large enough effect in the main read-out, with a control signal flat, not every such curve was filed as active; inconclusive = small, poorly fitted or top-dose-only effect, or a change in a side signal; inactive = no such curve, though single readings can be large or run the other way; % of control where 0% means no effect;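 note: the control signal comes from parental cells without the receptor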
Target sequence (P16473 whole entry, looked up): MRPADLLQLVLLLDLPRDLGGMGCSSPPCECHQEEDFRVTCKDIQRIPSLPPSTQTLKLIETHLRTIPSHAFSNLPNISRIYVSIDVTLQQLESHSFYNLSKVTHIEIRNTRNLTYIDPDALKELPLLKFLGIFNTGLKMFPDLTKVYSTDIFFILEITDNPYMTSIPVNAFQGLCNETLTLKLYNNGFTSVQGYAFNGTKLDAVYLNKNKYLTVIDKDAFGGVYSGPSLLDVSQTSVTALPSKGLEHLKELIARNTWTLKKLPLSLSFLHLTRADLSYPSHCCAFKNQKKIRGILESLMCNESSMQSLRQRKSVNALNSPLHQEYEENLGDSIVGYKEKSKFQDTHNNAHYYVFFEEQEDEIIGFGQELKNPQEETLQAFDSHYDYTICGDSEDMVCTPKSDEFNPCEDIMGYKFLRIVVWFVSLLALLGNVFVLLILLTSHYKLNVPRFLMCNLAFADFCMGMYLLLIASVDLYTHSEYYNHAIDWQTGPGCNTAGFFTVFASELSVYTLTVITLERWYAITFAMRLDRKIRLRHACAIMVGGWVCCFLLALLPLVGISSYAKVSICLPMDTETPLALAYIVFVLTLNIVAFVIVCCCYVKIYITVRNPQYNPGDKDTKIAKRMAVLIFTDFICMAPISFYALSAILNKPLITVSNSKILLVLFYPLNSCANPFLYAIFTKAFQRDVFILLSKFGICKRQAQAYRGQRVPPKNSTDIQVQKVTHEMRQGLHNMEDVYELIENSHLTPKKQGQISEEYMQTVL
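HEK 293 cells stably expressing TSHR and a cAMP-gated CNG channel; parental CNG-only cells as counterscreen. Cells preloaded 60 min with membrane potential dye plus 100 uM RO 20-1724, then compound 30 min; fluorescence read at 590 nm.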
ERK AVP block = qHTS Assay for Inhibitors of the ERK Signaling Pathway using a Homogeneous Screening Assay | HEK293-V1b, vasopressin-stimulated pERK AlphaScreen | Potency, µM (top dose mostly 57.5 µM), without a hit: top-dose activity, negative = inhibition, usual class: inhibitors | 72,000 tested, 0.99% active | AID 995, 2007; note: % is set by controls: 0 for no effect and ±100 for the full control effect; nearly all actives have a fitted effect of over 55% in size
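V1b-HEK293 cells; cpd 30 min 37C; 25 nM vasopressin 5 min; lyse 10 min; AlphaScreen beads 5 hr RT. Normalized to DMSO basal and 25 nM vasopressin; AC50 by Hill fit.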
* = called active by the depositor; ? = inconclusive; nt = no result shown; [ ] = remark or other dose. Shown are actives, neighbours in structure and some others; about 3.6% of the full set was active somewhere. Unless noted, calls come from the whole dose curve; as a rule, active = well fitted curve in the direction sought with a large enough effect; inconclusive = small, poorly fitted or top-dose-only effect, or another doubt; inactive = no such curve, though single readings can be large; an effect the other way counts as inactive or inconclusive. Potency is the fitted concentration of half-maximal effect.

SMILES | CRE Fsk mod | IkB sig inh | HEK293 cAMP cs | TSHR ag | ERK AVP block
c1ccc(CNc2nc3ccccc3n3cnnc23)nc1 | 13µM* | -1% | 4% | -6% | -20%
Cc1nc2ccccc2c(=O)n1/N=C/c1ccncc1 | 25% | 0% | -7% | -7% | ?
N#CCSc1n[nH]c2nc3c(c(=O)n12)C1(CCCC1)Cc1ccccc1-3 | ? | ? | ? | ? | -8%
COc1cc2nc3c(c([Si](C)(C)C(C)(C)C)c2cc1OC)Cn1c-3cccc1=O | 16µM* | nt | 20% | 22% | -17%
CCCCO | -7% | 1% | 10% | 1% | 6%
COc1cccc(-c2nnc(SCC(=O)OC(C)C)n2N)c1 | 5% | 2% | 11% | 13µM* | -1%
COc1ccc(Nc2ccc3c(c2)=NC2(CCCCC2)[N+]=3[O-])cc1 | -10% | ? | -63% | ? | 16µM*
C=C(C)Cn1c(CCNC(=O)C(C)C)nc2ccccc21 | 4% | 0% | -2% | -1% | -7%
COCCn1c(N)c(C(=O)OCc2ccccc2)c2nc3ccccc3nc21 | 10µM* | ? | 23% | 10% | 12%
CC1N=C2c3ccccc3N=C(SCC(=O)NCCc3ccccc3)N2C1=O (stereo unspecified) | nt | 0% | nt | nt | nt
CN(Cc1ccco1)c1nc(-c2ccoc2)nc2ccccc12 | ? | 4%[11.4 µM] | 16µM* | ? | -16%
Cc1nc2cnc(Oc3ccccc3)nc2n(-c2ccccc2)c1=O | ? | 0%[11.4 µM] | 17% | 9% | ?
O=C(NCc1ccco1)C1CCN(C(=O)c2cc3sccc3n2Cc2ccc(Cl)cc2)CC1 | 0% | ? | 13µM* | ? | ?
Cc1ccc(Nc2nc(-c3ccccc3)nc3ccccc23)cc1 | nt | 4% | nt | nt | nt
COc1ccc(-c2noc(CSc3nc(N)c(-c4ccccc4)c(=O)[nH]3)n2)cc1 | ? | 0% | 14% | nt | 13µM*
COCCCNC(=O)c1c(N)n(-c2cccc(S(N)(=O)=O)c2)c2nc3ccccc3nc12 | 13µM* | -1% | -14% | -16% | 6%
Cc1onc(-c2ccccc2Cl)c1-c1nc(-c2ccccn2)no1 | 13µM* | -2% | 32µM* | ? | -13%
Cc1ccc(-c2nc(CS(=O)(=O)CC(=O)N3CC(C)CC(C)C3)c(C)o2)cc1 (stereo unspecified) | -1% | 11% | 32µM* | ? | ?
Cc1ccc2[nH]c(=O)c(CN(Cc3ccccc3)Cc3nnnn3C3CCCC3)cc2c1 | -1% | ? | 25µM* | ? | -14%
CCCc1cc(COC)c(C#N)c(=O)[nH]1 | 11%[7.6 µM] | -1%[11.4 µM] | 3%[11.4 µM] | -1%[11.4 µM] | 5%[11.5 µM]
COc1ccc(N2CCN(Cc3nc4c(c(=O)n(C)c(=O)n4C)n3Cc3ccccc3C)CC2)cc1 | ? | 1% | 4% | 10µM* | nt
O=C(NCc1cccnc1)c1cn(CCc2ccccc2)nn1 | 0% | 0% | 5% | 2% | -11%
Cc1ccc(CNc2cc(-c3nn4c(C)nnc4s3)ccc2C)s1 | 20µM* | -2% | 12% | nt | ?
CC(C)(C)NC[C@@H](O)c1ccc(O)c(CO)n1 | 0%[7.6 µM] | 1%[11.4 µM] | 21%[11.4 µM] | 17%[11.4 µM] | -19%[11.5 µM]
COC(=O)c1ccc(Oc2cc(C)nc(-n3nc(C)cc3C)n2)cc1 | ? | -2% | 16µM* | ? | ?
SMILES | CRE Fsk mod | IkB sig inh | HEK293 cAMP cs | TSHR ag | ERK AVP block
Cc1nonc1NC(=O)CSc1nc(C2CCCCC2)nc2ccccc12 | -2% | ? | 25µM* | ? | 8%
COC(=O)[C@@H]1C[C@@]2(O)[C@@H](O)[C@@H](O)[C@@H](O)C[C@H]2N1Cc1ccc(C(F)(F)F)cc1 | nt | nt | nt | nt | 5%
O=C(NCc1ccco1)c1cc2cc3ccc(Cl)cc3nc2o1 | 2µM* | -1% | 5% | -4% | -9%
CCCCN(CC)C(=O)c1cc2c(=O)n3ccccc3nc2n1C | nt | 1% | nt | nt | nt
O=c1c(-c2ccc(F)cc2)nc2cnc(N3CCNCC3)nc2n1-c1ccccc1 | ? | -2%[11.4 µM] | -19% | -32% | ?
CNC(=O)[C@@H]1O[C@@H](n2cnc3c(N)ncnc32)[C@@H](O)[C@H]1O | -4% | ? | 3.2µM* | ? | -4%
[O-][n+]1onc2c1CCc1c-2nc(-c2ccccc2)n1OCc1ccccc1 | 15% | 0% | 13µM* | ? | -13%
C=CCn1c(=O)c(C(=O)NCCc2ccccc2)c(O)c2ccccc21 | ? | 6% | 17% | 18% | 24%
Cn1c(NCc2cccc(Br)c2)nc2ccccc21 | 23% | 5% | -4% | 11% | 32µM*
COc1ccc(C(=O)NC2CCN(S(=O)(=O)Cc3ccccc3)CC2)c(OC)c1 | -1% | 2% | 10µM* | ? | 7%
CCc1nc(NCC2CCCO2)c2oc3ccccc3c2n1 (stereo unspecified) | ? | 2% | 17% | 24% | -23%
Cc1ccccc1C(=O)Nc1ccc2nc3n(c(=O)c2c1)CCC3 | 13µM* | 13% | -5% | -5% | ?
[O-][n+]1onc2c1CCc1nnc(-c3ccccc3)cc1-2 | -22% | 1% | -2% | 1% | 19%
CCCn1c(=O)c2ccccc2n2c(SCCOc3ccc(OC)cc3)nnc12 | ? | -3% | ? | ? | 20%
O=c1n(Cc2ccccc2)c2cc(Cl)cnc2n1Cc1ccccc1 | ? | ? | ? | ? | 1%
O=C(CN1C(=O)c2ccccc2C1=O)N1CCN(c2ccccn2)CC1 | 4% | 2% | -2% | 1% | -7%
COc1ccc(-n2c(=O)c(-c3cccs3)nc3cncnc32)cc1 | 3.2µM* | 1%[11.4 µM] | 6% | 3% | -19%
CC(C)(CNS(=O)(=O)c1ccc(F)cc1)CNS(=O)(=O)c1ccc(F)cc1 | ? | 3% | -3% | 8% | 0%
Cc1cc(F)ccc1NC(=O)C1CCN(S(=O)(=O)c2ccc3c(c2)CCCC(=O)N3)CC1 | nt | 1% | nt | nt | nt
C=CCn1c(SCC(O)Cn2c3ccccc3c3ccccc32)nnc1-c1ccco1 (stereo unspecified) | -9% | ? | 25µM* | ? | -2%
CC(C)CC(c1nnnn1Cc1ccco1)N1CCN(C2CCCC2)CC1 (stereo unspecified) | 3% | 0% | 3.2µM* | ? | -2%
Cc1oc(C)c2c(=O)ccc3c(c12)OC(N)=C(C#N)C3c1ccccc1 (stereo unspecified) | 0.25µM* | ? | 7% | 20% | -16%
